From PubChem BioAssay (NCATS)
Records with an inconclusive call do not appear. Active and inactive are the calls of the source. Unless noted, the call rests on the fitted dose curve; in most records, active means well fitted curve in the direction sought with a large enough effect; inconclusive means small, poorly fitted or top-dose-only effect, or another doubt; inactive means no such curve, though single readings can be large; an effect the other way counts as inactive or inconclusive.

Legend:
[1] = target: Thioredoxin reductase 1, cytoplasmic (Rattus norvegicus) (UniProt O89049); assay: qHTS Assay for Substrates of Mammalian Selenoprotein Thioredoxin Reductase 1 (TrxR1) (AID 488772);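 further: NADPH fluorescence in the first read after selenite addition and not the 8 min delta; series mostly up to about 57 µM; 0% is about no effect; a drop in NADPH fluorescence below the no-compound background marks a TrxR1 substrate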
Chain of Thioredoxin reductase 1, cytoplasmic (Rattus norvegicus) (O89049 whole entry, looked up): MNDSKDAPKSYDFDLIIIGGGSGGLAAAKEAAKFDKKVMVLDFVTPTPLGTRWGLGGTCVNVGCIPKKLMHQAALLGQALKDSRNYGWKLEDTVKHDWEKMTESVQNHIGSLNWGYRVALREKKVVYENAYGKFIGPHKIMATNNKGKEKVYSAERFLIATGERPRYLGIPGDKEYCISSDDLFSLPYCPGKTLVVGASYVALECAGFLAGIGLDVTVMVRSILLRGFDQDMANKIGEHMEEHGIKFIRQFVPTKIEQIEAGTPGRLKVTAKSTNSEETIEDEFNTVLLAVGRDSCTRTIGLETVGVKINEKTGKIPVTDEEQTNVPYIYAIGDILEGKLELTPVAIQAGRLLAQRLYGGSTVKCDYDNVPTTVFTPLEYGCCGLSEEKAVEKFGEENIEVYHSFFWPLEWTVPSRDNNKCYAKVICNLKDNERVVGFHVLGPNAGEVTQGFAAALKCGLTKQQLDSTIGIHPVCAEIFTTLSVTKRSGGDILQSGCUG
Procedure, shortened: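 Quantitative HTS in Tris-HCl buffer at pH 7.5 with EDTA and Tween-20, using rat TrxR1, 400 uM NADPH and 400 uM selenite (final). A fall in initial NADPH fluorescence relative to background marked substrate behaviour.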

[2] = target: Thioredoxin reductase 1, cytoplasmic (Rattus norvegicus) (UniProt O89049); assay: qHTS Assay for Inhibitors of Mammalian Selenoprotein Thioredoxin Reductase 1 (TrxR1) (AID 488773); details: Potency: inhibition;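 further: drop in NADPH fluorescence over an 8 min run after selenite addition; series mostly up to about 57 µM; on the % scale 0 is the no-effect control and ±100 the full control effect; nearly all actives have a fitted effect of over 40% in size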
Procedure, shortened: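 Steps: enzyme (90 nM) plus NADPH (400 uM final), 5 min at ~22 deg C; compound added, 15 min; selenite (400 uM final) added; fluorescence followed for 8 min. Concentration-response curves derived from the normalized delta values.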

[3] = target: Flap endonuclease 1 (Homo sapiens) (UniProt P39748); assay: qHTS Validation Assay for the Inhibitors of Human Flap endonuclease 1 (FEN1) (AID 488816); further: on the % scale 0 is the no-effect control and ±100 the full control effect
Procedure, shortened: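 FEN1, dispensed as a 10 nM reagent, was preincubated with pin-transferred compounds for 15 min at room temperature before substrate was added (50 nM final). Plates were read at 0 and 15 min, and a four-parameter Hill equation was fitted to the concentration-response data.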

[4] = target: M-phase phosphoprotein 8 (Homo sapiens) (UniProt Q99549); assay: qHTS Validation Assay for Inhibitors for MPP8 Chromodomain Interactions with Methylated Histone Tails (AID 488949);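 further: AlphaScreen signal from MPP8 chromodomain bound to biotinylated H3K9me3 peptide; top concentration of the series differs between compounds; on the % scale 0 is the no-effect control and ±100 the full control effect; nearly all actives have a fitted effect of over 55% in size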
Chain of M-phase phosphoprotein 8 (Homo sapiens) (Q99549 whole entry, looked up): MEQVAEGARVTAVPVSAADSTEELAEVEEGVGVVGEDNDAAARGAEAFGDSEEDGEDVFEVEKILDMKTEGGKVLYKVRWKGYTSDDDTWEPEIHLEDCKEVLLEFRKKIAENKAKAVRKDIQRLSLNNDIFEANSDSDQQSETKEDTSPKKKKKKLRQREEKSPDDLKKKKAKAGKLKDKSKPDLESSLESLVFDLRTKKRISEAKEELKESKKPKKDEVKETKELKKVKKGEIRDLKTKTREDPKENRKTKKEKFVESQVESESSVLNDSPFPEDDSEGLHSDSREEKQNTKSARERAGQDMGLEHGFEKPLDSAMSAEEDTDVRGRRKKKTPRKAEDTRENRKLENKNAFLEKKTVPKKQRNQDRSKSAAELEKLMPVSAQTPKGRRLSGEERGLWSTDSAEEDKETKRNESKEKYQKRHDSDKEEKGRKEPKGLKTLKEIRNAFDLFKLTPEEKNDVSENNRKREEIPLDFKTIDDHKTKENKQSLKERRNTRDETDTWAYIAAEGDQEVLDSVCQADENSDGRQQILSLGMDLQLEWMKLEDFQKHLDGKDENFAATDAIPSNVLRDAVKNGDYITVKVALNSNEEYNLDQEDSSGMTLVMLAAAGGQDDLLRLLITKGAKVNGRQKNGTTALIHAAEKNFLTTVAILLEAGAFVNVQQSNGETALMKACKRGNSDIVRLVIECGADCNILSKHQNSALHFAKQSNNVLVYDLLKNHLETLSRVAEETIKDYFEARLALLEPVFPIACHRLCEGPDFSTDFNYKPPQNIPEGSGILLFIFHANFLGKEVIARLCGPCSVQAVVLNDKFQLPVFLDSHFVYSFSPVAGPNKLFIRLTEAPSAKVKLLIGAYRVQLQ
Procedure, shortened: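 Disruption of the preformed MPP8–trimethyl-H3K9 peptide complex (both 50 nM, 30 min, RT) is measured after 30 min compound exposure, using AlphaScreen proximity beads; aurintricarboxylic acid titration serves as plate control.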

[5] = target: Methanococcus maripaludis chaperonin (MmCpn) (UniProt Q6LX38); assay: High-Throughput Screening for Modulators of Cytosolic Chaperonin Activity: MmCpn Primary Screen (AID 488978);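 further: 50 nM MmCpn enzyme hydrolysing 30 µM ATP at 37 °C; 0% is about no effect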
Procedure, shortened: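 Measures ATPase turnover of the M. maripaludis chaperonin (50 nM final) against 30 uM ATP over 10 min at 37C, with compound added 5 min beforehand at room temperature. ADP is quantified by HTRF immunodetection.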

[6] = target: Thyrotropin receptor (Homo sapiens) (UniProt P16473); assay: qHTS Assay for Antagonists of the Thyroid Stimulating Hormone Receptor (AID 488980); further: series mostly up to about 58 µM; 0% is about no effect
Procedure, shortened: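 Cells expressing human TSHR (HEK293) are dispensed in HBSS/HEPES containing 70 uM RO 20-1724, compound is added, then TSH at EC80 (4 nM final). Antibody in lysis buffer follows, 30 minutes at room temperature before HTRF detection.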

[7] = target: D(1A) dopamine receptor (Homo sapiens) (UniProt P21728); assay: HTS Assay for Allosteric Agonists of the Human D1 Dopamine Receptor: Primary Screen for Agonists (AID 488981); further: 0% is about no effect
Chain of D(1A) dopamine receptor (Homo sapiens) (P21728 whole entry, looked up): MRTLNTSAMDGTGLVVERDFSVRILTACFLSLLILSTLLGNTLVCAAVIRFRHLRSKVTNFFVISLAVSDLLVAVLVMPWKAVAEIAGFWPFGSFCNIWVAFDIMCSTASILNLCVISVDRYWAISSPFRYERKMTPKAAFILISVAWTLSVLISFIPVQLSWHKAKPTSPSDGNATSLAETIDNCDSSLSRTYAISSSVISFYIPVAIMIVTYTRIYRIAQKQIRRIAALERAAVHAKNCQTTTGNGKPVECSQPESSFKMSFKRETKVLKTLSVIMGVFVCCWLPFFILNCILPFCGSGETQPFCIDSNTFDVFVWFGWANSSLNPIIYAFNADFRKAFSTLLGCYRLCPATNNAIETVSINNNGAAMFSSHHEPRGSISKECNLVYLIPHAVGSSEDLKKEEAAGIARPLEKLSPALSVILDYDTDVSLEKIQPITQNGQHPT
Procedure, shortened: (§1)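 Tetracycline-induced HEK293 T-REx cells force-coupled to calcium signalling were incubated overnight at 30 C and dye-loaded at room temperature. Calcium flux over 180 s after compound addition flagged agonists; a further 180 s read after EC20 dopamine flagged potentiators.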

[8] = target: D(1A) dopamine receptor (Homo sapiens) (UniProt P21728); assay: HTS Assay for Allosteric Agonists of the Human D1 Dopamine Receptor: Primary Screen for Potentiators (AID 488982); further: 0% is about no effect
Procedure, shortened: as §1

[9] = target: D(1A) dopamine receptor (Homo sapiens) (UniProt P21728); assay: HTS Assay for Allosteric Agonists of the Human D1 Dopamine Receptor: Primary Screen for Antagonists (AID 488983);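 further: calcium flux response to an EC80 dopamine challenge measured with no-wash dye; on the % scale 0 is the no-effect control and ±100 the full control effect; nearly all actives have a fitted effect of over 65% in size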
Procedure, shortened: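 Cells are induced with tetracycline and incubated overnight at 30 C, then loaded with calcium dye for 30 to 90 minutes at room temperature. Compound addition is followed by a 180 s read, then an EC80 dopamine addition and another 180 s read.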

[10] = Validation screen for small molecules that induce genotoxicity in human embryonic kidney (HEK293T) cells expressing luciferase-tagged ELG1 (AID 493106); further: 0% is about no effect
Procedure, shortened: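 Luminescence from an ELG1-luciferase fusion serves as the read-out, rising when genetic stress elevates ELG1 protein. HEK293T reporter cells (2,000 per well) received 23 nL compound, incubated 16 hr at 37 °C, then ONE-Glo for 30 min at room temperature.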

[11] = target: Thyrotropin-releasing hormone receptor (Homo sapiens) (UniProt P34981); assay: qHTS for Small Molecule Agonists and Allosteric Enhancers of Human TRH Receptor: Validation Screen for Agonists (AID 493127;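 active means calcium activation more than 3 SD above the typical response in the agonist read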;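 further: intracellular calcium rise by fluo-8 fluorescence before TRH EC20 addition; 0% is about no effect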); details: TRH receptor agonist cell assay; at 2 µM; stronger effect = higher value
Procedure, shortened: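 Cells 2000/well, 10% FCS, 18 h 33.5C/5% CO2 → fluo-8 Ca dye, RT 30 min–1.5 h → FDSS baseline 10 × 1 s → compound added → 230 cycles (1 s/cycle) agonist mode. TRH controls.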

[12] = Nrf2 qHTS screen for inhibitors: Validation (AID 493153; active means well fitted inhibition curve with a large enough effect in the main read-out, with a control signal flat, not every such curve was filed as active); details: viability change: measured here: cytotoxicity max response
Procedure, shortened: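 Luminescence from an ARE-firefly luciferase reporter in A549 cells gives Nrf2 inhibition; an earlier CellTiter-Fluor fluorescent read flags cytotoxicity. Cells in 5% FBS OPTI-MEM received compound dilution series for 18-24 h at 37°C.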

[13] = qHTS for Inhibitors of Cell Surface uPA Generation: Validation Assay (AID 493164); further: 0% is about no effect
Procedure, shortened: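 RAW 264.7 cells (4000/well) were plated overnight, then exposed for 18 h at 37 C, 5% CO2 to compounds in a 7-point 1:5 titration (2.45 nM–38.3 uM final). Intracellular ATP was read by ATP-Lite luminescence.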

[14] = target: Galactokinase (Homo sapiens) (UniProt P51570); assay: qHTS Validation Assay for Inhibitors of Human Galactokinase (GALK) (AID 493189); further: 0% is about no effect
Procedure, shortened: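 Compounds were pin-transferred into ATP buffer, then GALK-galactose mix was added (final 5 nM enzyme, 100 uM galactose, 35 uM ATP). After 1 h at room temperature, remaining ATP was measured luminescently.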

[15] = Validation screen for small molecules that induce DNA re-replication in SW480 colon adenocarcinoma cells (AID 504364); further: 0% is about no effect
Procedure, shortened: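 250 cells/well; compound pinned in; 48 hr, 37 C, 5% CO2; Hoechst added, 40 min; nuclear fluorescence imaged, 405 ex / 500-530 em; re-replication scored as increase in high-intensity nuclei.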

[16] = target: Peptidyl-prolyl cis-trans isomerase NIMA-interacting 1 (Homo sapiens) (UniProt Q13526); assay: qHTS Validation Assay to Find Inhibitors of Pin1 (AID 504536; active means well fitted inhibition curve with a large enough effect in the polarisation, with a control signal flat, not every such curve was filed as active; the % refers to the polarisation;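 further: 0% = full Pin1 enzyme wells and -100% = no-enzyme wells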)
Chain of Peptidyl-prolyl cis-trans isomerase NIMA-interacting 1 (Homo sapiens) (Q13526 whole entry, looked up): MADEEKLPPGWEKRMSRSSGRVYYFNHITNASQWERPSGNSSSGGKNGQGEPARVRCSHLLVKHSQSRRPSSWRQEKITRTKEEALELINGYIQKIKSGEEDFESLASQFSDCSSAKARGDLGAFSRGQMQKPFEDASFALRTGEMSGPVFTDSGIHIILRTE
Procedure, shortened: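 Fluorescence polarization competition: compounds (titration) displace HiFluor-488-labeled Pin1-1b peptide from Pin1 (0.3 uM final) in pH 7.5 HEPES buffer with DTT, 10 min at room temperature; %Activity normalized to no-enzyme wells, curves fitted.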

[17] = target: Phosphoglycerate kinase, glycosomal (Trypanosoma brucei brucei) (UniProt P07378); assay: qHTS Validation Assay to Find Inhibitors of Phosphoglycerate Kinase (AID 504547);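 further: control wells lack PGK and mark full inhibition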
Chain of Phosphoglycerate kinase, glycosomal (Trypanosoma brucei brucei) (P07378 whole entry, looked up): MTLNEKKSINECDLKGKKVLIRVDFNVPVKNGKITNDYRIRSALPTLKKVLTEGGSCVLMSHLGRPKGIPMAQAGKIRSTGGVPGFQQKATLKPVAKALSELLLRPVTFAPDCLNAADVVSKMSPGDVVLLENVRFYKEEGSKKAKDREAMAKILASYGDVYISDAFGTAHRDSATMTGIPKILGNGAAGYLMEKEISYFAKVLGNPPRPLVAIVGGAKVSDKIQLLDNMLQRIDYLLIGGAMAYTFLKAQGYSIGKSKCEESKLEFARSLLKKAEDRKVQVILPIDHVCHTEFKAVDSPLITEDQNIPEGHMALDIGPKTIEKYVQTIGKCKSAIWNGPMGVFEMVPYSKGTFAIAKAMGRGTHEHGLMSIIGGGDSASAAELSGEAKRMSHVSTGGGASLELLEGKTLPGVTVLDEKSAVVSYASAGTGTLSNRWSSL
Procedure, shortened: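 Substrate/PGK mix plus compound; reaction started with GAPDH (100nM final) to form 1,3-BPG; 60 min RT; Kinase-Glo Plus 10 min; luminescence. TEA 100mM pH 7.6, MgCl2 5mM, Tween-20 0.01%.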

[18] = target: phosphoglycerate mutase (Leishmania major) (UniProt Q4Q090); assay: qHTS Validation Assay to Find Inhibitors of Phosphoglycerate Mutase (AID 504548); further: series mostly up to about 58 µM; on the % scale 0 is the no-effect control and ±100 the full control effect
Procedure, shortened: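 Lm PGAM at 1.25 nM final with substrate in 100 mM TEA pH 7.6, 5 mM MgCl2, 0.01% Tween-20; 45 min at room temperature. Kinase-GloPlus added, 10 min, end-point luminescence read.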

[19] = target: Ubiquitin carboxyl-terminal hydrolase 1 (Homo sapiens) (UniProt O94782); assay: Inhibitors of USP1/UAF1: Pilot qHTS (AID 504865);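 further: rhodamine fluorescence freed from ubiquitin-rhodamine substrate followed over time; top concentration of the series differs between compounds; on the % scale 0 is the no-effect control and ±100 the full control effect; nearly all actives have a fitted effect of over 35% in size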
Procedure, shortened: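 Kinetic fluorescence assay: 1nM USP1/UAF1, 15 min compound preincubation, then 150nM Ub-Rho; 480/540 nm.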

[20] = target: Voltage-gated inwardly rectifying potassium channel KCNH2 (Homo sapiens) (UniProt Q12809); assay: qHTS Assay for Small Molecule Inhibitors of the Human hERG Channel Activity (AID 588834);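 further: potency means the concentration at half of the fitted maximal effect; lower thallium flux fluorescence means stronger hERG block; nearly all actives have a fitted effect of over 50% in size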
Chain of Voltage-gated inwardly rectifying potassium channel KCNH2 (Homo sapiens) (Q12809 whole entry, looked up): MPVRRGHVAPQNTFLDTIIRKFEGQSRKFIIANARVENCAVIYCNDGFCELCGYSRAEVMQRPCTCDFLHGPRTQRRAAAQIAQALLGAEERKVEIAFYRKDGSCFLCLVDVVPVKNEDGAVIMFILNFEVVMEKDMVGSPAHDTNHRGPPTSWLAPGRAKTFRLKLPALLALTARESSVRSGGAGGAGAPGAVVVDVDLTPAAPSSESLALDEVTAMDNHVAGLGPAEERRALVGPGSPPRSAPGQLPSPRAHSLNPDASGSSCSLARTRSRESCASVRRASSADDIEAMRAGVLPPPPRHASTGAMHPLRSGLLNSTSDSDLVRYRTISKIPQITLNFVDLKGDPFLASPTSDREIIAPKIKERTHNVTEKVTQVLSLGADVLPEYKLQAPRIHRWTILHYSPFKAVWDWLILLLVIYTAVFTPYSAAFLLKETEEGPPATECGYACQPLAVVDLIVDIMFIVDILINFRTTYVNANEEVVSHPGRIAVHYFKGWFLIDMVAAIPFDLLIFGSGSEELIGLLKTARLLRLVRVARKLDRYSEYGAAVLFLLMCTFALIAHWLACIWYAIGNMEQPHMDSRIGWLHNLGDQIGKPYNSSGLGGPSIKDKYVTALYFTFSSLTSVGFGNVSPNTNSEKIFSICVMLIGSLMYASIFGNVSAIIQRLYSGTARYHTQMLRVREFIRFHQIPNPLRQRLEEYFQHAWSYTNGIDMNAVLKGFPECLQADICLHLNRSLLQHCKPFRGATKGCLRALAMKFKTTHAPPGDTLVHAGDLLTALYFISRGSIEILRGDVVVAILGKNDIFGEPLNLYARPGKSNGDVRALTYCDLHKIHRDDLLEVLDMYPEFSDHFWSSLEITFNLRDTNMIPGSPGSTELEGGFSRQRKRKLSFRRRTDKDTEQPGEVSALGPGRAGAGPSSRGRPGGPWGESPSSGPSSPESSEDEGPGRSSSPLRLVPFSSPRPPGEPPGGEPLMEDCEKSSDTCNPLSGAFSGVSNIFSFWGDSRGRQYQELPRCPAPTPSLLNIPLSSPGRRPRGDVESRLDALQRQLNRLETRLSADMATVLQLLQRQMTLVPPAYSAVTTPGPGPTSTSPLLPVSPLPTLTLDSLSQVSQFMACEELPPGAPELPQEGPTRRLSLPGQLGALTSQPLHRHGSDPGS
Procedure, shortened: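 Measured: FluxOR fluorescence after thallium stimulation in U2OS cells transduced with hERG by baculovirus. Compounds pre-incubated around 10 min; medium Opti-MEM with 2% FCS. AC50 from Hill equation.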

[21] = target: Glutaminase kidney isoform, mitochondrial (Homo sapiens) (UniProt O94925); assay: qHTS for Inhibitors of Glutaminase (GLS): LOPAC Validation (AID 624146);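 further: glutamate product detected by oxidase and peroxidase coupled Amplex red fluorescence gain; series mostly up to about 46 µM; on the % scale 0 is the no-effect control and ±100 the full control effect; nearly all actives have a fitted effect of over 60% in size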
Procedure, shortened: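 Coupled fluorescence readout: glutamate oxidase/HRP/Amplex Red detect glutamate formed by hKGA from L-glutamine (1 mM solution added). Buffer 45 mM KH2PO4 pH 8.2, 0.02% Tween-20; reads at t0 and 30 min RT.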

[22] = qHTS of Trypanosoma Brucei Inhibitors: LOPAC Validation (AID 624147); further: 0% is about no effect
Procedure, shortened: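 Quantitative HTS: titrated library compounds versus trypanosomal pyruvate kinase in TEA buffer (pH 7.2) containing KCl, MgCl2, BSA and Tween-20. Reactions were initiated with ADP, 130 uM final. Kinase-Glo Plus luminescence was read after 45 min at RT.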

[23] = target: Glucagon-like peptide 1 receptor (Homo sapiens) (UniProt P43220); assay: qHTS of GLP-1 Receptor Agonists: LOPAC Validation (AID 624148);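 further: 0% is about no effect; higher luminescence signal means agonism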
Procedure, shortened: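 HEK293 cells stably co-expressing a cAMP-responsive luciferase reporter and a hypersensitive GLP-1R were plated 12 h at 37 °C and exposed to compounds for 4-6 hr at 37 °C, 5% CO2. Luminescence was read 12 min after adding detection reagent.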

[24] = qHTS of Nrf2 Activators: LOPAC Validation (AID 624149); further: 0% is about no effect
Procedure, shortened: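 Luminescence read-out of ARE-luciferase activation: AREc32_Fluc cells treated with compounds for 24 hr at 37 deg C, then lysed with Steady-Glo for 30 min at room temperature before reading.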

[25] = HTS Assay for Allosteric Antagonists of the Human D2 Dopamine Receptor: Hit Validation in HTRF (AID 624455);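 further: stable D1 dopamine receptor cell line scored for blocking the D1 response; on the % scale 0 is the no-effect control and ±100 the full control effect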
Procedure, shortened: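 First, antagonism was screened by calcium flux in a force-coupled, inducible Hek293 Trex D2 line challenged with EC80 dopamine. Hits then went into an HTRF assay in cells stably expressing D1, testing inhibition of the D1 response.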

[26] = target: T1, Hexokinase-4 (Homo sapiens) + Glucokinase regulatory protein (Homo sapiens) (UniProt P35557+Q14397); assay: qHTS assay for inhibitors of recombinant human GCK-GKRP interaction: Diaphorase-coupled assay (AID 743205)
T1 sequence (P35557 whole entry, looked up): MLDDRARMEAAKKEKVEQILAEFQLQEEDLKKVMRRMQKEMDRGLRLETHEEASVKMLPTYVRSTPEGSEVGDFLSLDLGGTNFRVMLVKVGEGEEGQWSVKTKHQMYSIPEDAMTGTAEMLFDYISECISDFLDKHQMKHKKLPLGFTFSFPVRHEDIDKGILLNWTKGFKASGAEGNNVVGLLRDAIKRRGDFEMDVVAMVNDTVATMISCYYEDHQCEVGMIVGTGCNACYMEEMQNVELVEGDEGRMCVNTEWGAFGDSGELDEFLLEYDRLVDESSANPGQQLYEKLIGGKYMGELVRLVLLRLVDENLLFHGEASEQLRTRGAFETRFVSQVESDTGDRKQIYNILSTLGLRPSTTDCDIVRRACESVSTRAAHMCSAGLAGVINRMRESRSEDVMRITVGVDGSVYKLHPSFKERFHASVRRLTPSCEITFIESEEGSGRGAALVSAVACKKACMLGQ
T1 sequence (Q14397 whole entry, looked up): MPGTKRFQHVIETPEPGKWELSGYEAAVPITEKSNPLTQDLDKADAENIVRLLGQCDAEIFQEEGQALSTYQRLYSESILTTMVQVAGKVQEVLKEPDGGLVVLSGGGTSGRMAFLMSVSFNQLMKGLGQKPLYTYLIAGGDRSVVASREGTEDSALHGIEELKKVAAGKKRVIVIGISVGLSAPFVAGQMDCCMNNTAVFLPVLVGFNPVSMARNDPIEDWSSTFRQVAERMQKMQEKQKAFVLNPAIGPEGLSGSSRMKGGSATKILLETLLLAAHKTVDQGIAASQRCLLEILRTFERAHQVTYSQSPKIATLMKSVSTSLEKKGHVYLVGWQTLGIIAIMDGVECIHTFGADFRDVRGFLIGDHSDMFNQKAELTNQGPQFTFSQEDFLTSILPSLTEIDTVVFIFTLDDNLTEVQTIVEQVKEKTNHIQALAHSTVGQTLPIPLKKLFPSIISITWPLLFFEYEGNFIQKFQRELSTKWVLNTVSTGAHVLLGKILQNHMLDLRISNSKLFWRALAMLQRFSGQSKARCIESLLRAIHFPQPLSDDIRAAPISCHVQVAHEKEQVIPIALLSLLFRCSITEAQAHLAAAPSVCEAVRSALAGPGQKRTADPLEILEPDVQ
Procedure, shortened: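 Inhibitors of the GCK–GKRP complex relieve GKRP suppression of GCK, detected through a G6PDH–diaphorase cascade reducing resazurin. Human GST-GCK and FLAG-GKRP are used at 10 nM with 5 mM glucose and 0.4 mM ATP.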

[27] = target: T1, Hexokinase-4 (Homo sapiens) + Glucokinase regulatory protein (Homo sapiens); assay: qHTS assay for inhibitors of recombinant human GCK-GKRP interaction: HTRF assay (AID 743207);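 further: 0% = DMSO with GCK present and -100% = DMSO wells lacking GCK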
Procedure, shortened: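 Steps: dispense GCK–GKRP complex (5 nM each, GST- and FLAG-tagged) with 2 uM S6P; pin in compounds; add XL665/Eu-cryptate-labelled antibodies; incubate 60 min at room temperature; read time-resolved FRET at 665 and 615 nm.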

[28] = Natriuretic polypeptide receptor (hNpr1) antagonism - Pilot counterscreen GloSensor control cell line (AID 1347045; calls by dose curve; further: series mostly up to about 38 µM; on the % scale 0 is the no-effect control and ±100 the full control effect)
Procedure, shortened: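 Luminescence was read before and 20 min after adding 50 uM SNP, which stimulates soluble guanylyl cyclase. The HEK293 cells expressing the GloSensor cGMP sensor had been preloaded with 2% reagent for 2 h and treated with compound.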

[29] = target: Atrial natriuretic peptide receptor 1 (Homo sapiens) (UniProt P16066); assay: Natriuretic polypeptide receptor (hNpr1) antagonism - Pilot screen (AID 1347049; calls by dose curve)
Procedure, shortened: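 HEK293 cells co-expressing hNpr1 and the GloSensor pGS-40F cGMP luciferase sensor were preloaded with 2% GloSensor reagent for 2 h. Compounds were added for 30 min at room temperature, then cells were stimulated with 0.1 nM hNppA for 20 min before luminescence readout.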

[30] = target: Atrial natriuretic peptide receptor 2 (Homo sapiens) (UniProt P20594); assay: Natriuretic polypeptide receptor (hNpr2) antagonism - Pilot subtype selectivity assay (AID 1347050; calls by dose curve; further: on the % scale 0 is the no-effect control and ±100 the full control effect)
Procedure, shortened: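 cGMP-sensor HEK293/hNpr2 cells; 2% GloSensor reagent 2 h RT; compounds 30 min; baseline luminescence read; 1 nM hNppC agonist 20 min RT; final luminescence read by CCD camera. Antagonism = reduced post-agonist signal.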

[31] = target: Parathyroid hormone/parathyroid hormone-related peptide receptor (Homo sapiens) (UniProt Q03431); assay: qHTS for PTHR1 Agonists: Optimization Screen against the NCGC LOPAC library (AID 1347079);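 further: GloSensor cAMP luminescence in HEK-293 GP2 cells expressing human PTHR1 with IBMX; 0% is about no effect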
Procedure, shortened: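 Agonist readout: GloSensor cAMP luminescence, read after 15 min at room temperature. HEK-293-derived GP2 line carries PTHR1; compounds tested as a titration for 1 hr at 37C in presence of IBMX. M-PTH (1-15) served as control.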

[32] = system: Zika virus NS2B-NS3 protease; assay: Primary screen GU AMC qHTS for Zika virus inhibitors (AID 1347154);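 further: 0% = no-inhibitor control and -100% = no-enzyme control; nearly all actives have a fitted effect of over 70% in size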
Procedure, shortened: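 Unlinked Zika NS2B hydrophilic domain/NS3 protease domain noncovalent complex (25 nM final) in 10 mM Tris-HCl pH 8.0, 0.01% Tween 20, with AMC peptide substrate. Fluorescence (ex 340, em 450 nm) change over 15 min, room temperature; percent inhibition fitted to 4-parameter Hill equation.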

[33] = target: Single-stranded DNA cytosine deaminase (Homo sapiens) (UniProt Q9GZX7); assay: Validation qHTS assay for inhibitors of Activation Induced Cytidine Deaminase (AID): AID signal (AID 1347429); further: on the % scale 0 is the no-effect control and ±100 the full control effect
Chain of Single-stranded DNA cytosine deaminase (Homo sapiens) (Q9GZX7 whole entry, looked up): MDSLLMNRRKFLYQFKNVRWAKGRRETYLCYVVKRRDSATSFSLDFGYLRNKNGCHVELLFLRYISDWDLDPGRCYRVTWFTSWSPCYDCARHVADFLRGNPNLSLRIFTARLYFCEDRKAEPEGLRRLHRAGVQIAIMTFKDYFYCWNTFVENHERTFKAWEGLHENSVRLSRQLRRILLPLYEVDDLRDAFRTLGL
Procedure, shortened: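 Fluorescence at 540 nm excitation and 590 nm emission reports ssDNA cytosine deamination by AID, with UDG in the same well. Compound-treated reactions ran 4 hr at room temperature with DJC20/DJC23 substrate, followed by 30 min NaOH treatment.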

C1CCC(N=C(NC23CC4CC(CC(C4)C2)C3)N2CCOCC2)CC1
inactive: outcome [1] | Potency [2] | Potency [3] | Potency [4] | outcome [5] | outcome [6] | outcome [7] | outcome [8] | outcome [9] | Potency [10] | activation [11] 1.31% | outcome [12] | outcome [13] | outcome [14] | outcome [15] | Potency [16] | Potency [17] | outcome [18] | Potency [19] | Potency [21] | outcome [22] | outcome [23] | outcome [24] | outcome [25] | outcome [26] | outcome [27] | Potency [28] | Potency [29] | Potency [30] | outcome [31] | Potency [32] | Potency [33]
4.19%: viability change [12]
active: Potency [20] 11.2 µM
